We go through 33 molecules from PubChem BioAssay (Tox21).

The structures appear in SMILES notation. Results filed as inconclusive are left out. Unmarked numbers belong to inactive results. Unless noted, calls follow the shape of the dose curve; as a rule, active = well fitted cell-killing curve with a large enough effect in the repeat runs; inconclusive = weak or mixed curves, or effect the other way; inactive = no such curve, though single readings can be large or run the other way.
% is scaled to controls: 0 for no effect and ±100 for the full control effect.

For one test, the target named is Vitamin D3 receptor (Homo sapiens) (UniProt P11473). Nature of the test: qHTS assay to identify small molecule antagonists of the vitamin D receptor (VDR) signaling pathway (AID 743223; active = well fitted inhibition curve with a large enough effect in the signal ratio in the repeat runs, not every such curve was filed as active; the % refers to the signal ratio). To be noted: VDR-UAS-bla HEK293T, beta-lactamase FRET ratio, 16 h; series mostly up to 61 µM; activity change, negative = inhibition: at the top concentration. A digest of the protocol: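 Fluorescence from LiveBLAzer B/G FRET substrate, read after 2 h at room temperature, reflects beta-lactamase reporter activity in VDR-bla cells treated 16 h at 37C with compounds and agonist 1alpha,25-dihydroxyvitamin D3 (3 nM final).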
Chain of Vitamin D3 receptor (Homo sapiens) (P11473 whole entry, looked up): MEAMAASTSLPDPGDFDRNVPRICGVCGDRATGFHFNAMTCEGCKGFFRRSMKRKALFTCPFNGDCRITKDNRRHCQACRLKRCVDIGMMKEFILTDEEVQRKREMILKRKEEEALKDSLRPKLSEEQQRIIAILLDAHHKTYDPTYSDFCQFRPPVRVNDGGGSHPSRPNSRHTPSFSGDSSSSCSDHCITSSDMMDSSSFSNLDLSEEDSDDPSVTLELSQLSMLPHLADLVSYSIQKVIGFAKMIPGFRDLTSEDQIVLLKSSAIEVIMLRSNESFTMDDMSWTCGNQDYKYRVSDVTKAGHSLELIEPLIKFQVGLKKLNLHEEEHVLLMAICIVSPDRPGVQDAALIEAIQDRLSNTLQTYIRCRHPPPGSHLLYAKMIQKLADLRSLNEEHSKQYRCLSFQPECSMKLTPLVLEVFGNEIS
On to `NC(=O)c1cc([N+](=O)[O-])cc([N+](=O)[O-])c1`, for which the “activity change, negative = inhibition” value is 0.992%.
Still for that read-out and setting: under `CC(Oc1ccc(Oc2ncc(C(F)(F)F)cc2Cl)cc1)C(=O)O` (centres undefined) stands 1.41%; under `CC(Cl)(Cl)[N+](=O)[O-]`, 17.5%; under `OCCBr`, 23%.
Still for that read-out and setting: under `OC(Cn1cncn1)(c1ccc(F)cc1)c1ccccc1F` (centres undefined) stands -5.76%; under `CC1CCC(=O)O1` (centres undefined), 0.474%.
Same read-out and setting: under `CC(COc1ccc(Oc2ccccc2)cc1)Oc1ccccn1` (centres undefined) stands -14.6%; under `O=[N+]([O-])c1cccc(O)c1`, 12.7% [at 78.8 µM].
With `CNC(=O)Oc1c(C(C)(C)C)cc(C)cc1C(C)(C)C`, the “activity change, negative = inhibition” value was 5.29%.
`C[N+](C)=CCl`: the “activity change, negative = inhibition” value was 5.72%.
Still for that read-out and setting: next, `COCC(=O)N(c1c(C)cccc1C)N1CCOC1=O`: -1.09%; `Cc1ncc2n1-c1ccc(Cl)cc1C(c1ccccc1F)=NC2`: 4.92%; `C[C@]12CC[C@H]3[C@@H](CC=C4C[C@@H](O)CC[C@@]43C)[C@@H]1CC[C@@H]2O`: -10.7%.
`O=C(Oc1ccc(Br)cc1)N1CCN2CCC1CC2`: the “activity change, negative = inhibition” value is 0.639%.
As to `CN/C(=N\[N+](=O)[O-])NCC1CCOC1` (centres undefined), the “activity change, negative = inhibition” value is 0.741%.
The same measure, in the same setting: under `COC(=O)C1=CCCN(C)C1` stands 0.285%; under `CCC(C)n1c(=O)[nH]c(C)c(Br)c1=O` (centres undefined), 2.88%.

System in the next test: not listed separately
Nature of the test: qHTS assay to identify small molecule agonists of the vitamin D receptor (VDR) signaling pathway - cell viability counter screen (AID 743224). Also: nearly all actives have a fitted effect of over 50% in size. To be noted: VDR-bla HEK293T viability, CellTiter-Glo luminescence, 16 h; series mostly up to 62.6 µM; activity change, negative = cytotoxicity: at the top concentration. A digest of the protocol:
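VDR-bla cell line, quantitative HTS format; 16 h compound incubation (37C, 5% CO2); ATP-based CellTiter-Glo luminescence measured in the reporter assay wells.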
Consider `NC(=O)c1cc([N+](=O)[O-])cc([N+](=O)[O-])c1`, for which the “activity change, negative = cytotoxicity” value is -2.41%.
The same measure, in the same setting: under `CN1CCC(O)(c2ccc(F)cc2)C(C(=O)c2ccc(F)cc2)C1` (centres undefined) stands -2.88%; under `O=NN1CCCCC1`, 16.3%.
The same measure, in the same setting: under `CCCCc1ccc(O)cc1` stands 0.274%.
Still for that read-out and setting: next, `CC(Oc1ccc(Oc2ncc(C(F)(F)F)cc2Cl)cc1)C(=O)O` (centres undefined): 5.45%.
For the molecule `Clc1ccccc1N1CCNCC1`, the “activity change, negative = cytotoxicity” value is -1.34%.
`CC(CC(C#N)(c1ccccc1)c1ccccc1)N(C)C` (centres undefined): the “activity change, negative = cytotoxicity” value was -8.16% [at 81.1 µM].
Same read-out and setting: next, `CC(Cl)(Cl)[N+](=O)[O-]`: 6.81%; `OCCBr`: -18.6%; `OC(Cn1cncn1)(c1ccc(F)cc1)c1ccccc1F` (centres undefined): -21.9%.
Same read-out and setting: under `N#CC(Cl)(Cl)Cl` stands -14%.
Still for that read-out and setting: next, `CCCCOC(=O)c1ccccc1C(=O)O`: 4.73%; `N#Cc1c(Cl)cccc1Cl`: 12.8%; `CC(=O)Nc1cc([As](=O)(O)O)ccc1O`: -4.29%.
For `COP(N)(=S)Oc1ccccc1C(=O)OC(C)C` (centres undefined), the “activity change, negative = cytotoxicity” value was -0.0533%.
Turning to `CC(COc1ccc(Oc2ccccc2)cc1)Oc1ccccn1` (centres undefined), the “activity change, negative = cytotoxicity” value was 1.82%.
For the molecule `CNC(=O)Oc1ccc(N(C)C)c(C)c1`, the “activity change, negative = cytotoxicity” value is -5.59%.
As for `O=[N+]([O-])c1cccc(O)c1`, the “activity change, negative = cytotoxicity” value was 13.5% [at 81.1 µM].
As to `CNC(=O)Oc1c(C(C)(C)C)cc(C)cc1C(C)(C)C`, the “activity change, negative = cytotoxicity” value is -17.6%.
In the case of `C[N+](C)=CCl`, the “activity change, negative = cytotoxicity” value was -18.1%.
Consider `CCOC(=O)C(c1c(O)c2ccccc2oc1=O)c1c(O)c2ccccc2oc1=O`, for which the “activity change, negative = cytotoxicity” value was -1.02%.
On the same count and under the same terms, under `COCC(=O)N(c1c(C)cccc1C)N1CCOC1=O` stands 0.276%; under `Cc1ncc2n1-c1ccc(Cl)cc1C(c1ccccc1F)=NC2`, 5.24%; under `O=CNC(N1CCN(C(NC=O)C(Cl)(Cl)Cl)CC1)C(Cl)(Cl)Cl` (centres undefined), -5.51%.
Consider `C#C[C@]1(O)C=C[C@H]2[C@@H]3CCC4=CC(=O)CC[C@@H]4[C@H]3CC[C@@]21CC`, for which the “activity change, negative = cytotoxicity” value is 0.846%.
Still for that read-out and setting: under `C[C@]12CC[C@H]3[C@@H](CC=C4C[C@@H](O)CC[C@@]43C)[C@@H]1CC[C@@H]2O` stands -0.367%; under `CC(C(O)c1ccccc1)N(C)C/C=C/c1ccccc1` (centres undefined), -23.3%; under `O=C(Oc1ccc(Br)cc1)N1CCN2CCC1CC2`, -10.6%.
In the case of `CN/C(=N\[N+](=O)[O-])NCC1CCOC1` (centres undefined), the “activity change, negative = cytotoxicity” value is 5.39%.
The same measure, in the same setting: next, `CN1CCN(C(=O)O[C@H]2c3nccnc3C(=O)N2c2ccc(Cl)cn2)CC1`: 13.5%.
Same read-out and setting: next, `COC(=O)C1=CCCN(C)C1`: -10.4%; `CCC(C)n1c(=O)[nH]c(C)c(Br)c1=O` (centres undefined): -2.48%.
